# A selection: hits, their analogues and other compounds. The true share with any hit is near 2.8%.
# pAkt inh = blocks phosphorylation of Akt; Neuro2A IGF-stimulated pAkt S473 HTRF, 20 min; hits give low values; activity change, % for hits at 50 µM; hit rate 0.32% among 360,000; in the data active means activity change below about -80%; inconclusive means mostly about -51% to -80%; further: on the % scale 0 is the no-effect control and ±100 the full control effect
#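 Single-point screen (50 µM final compound) in Neuro2A cells stimulated 20 min with 6 nM IGF at 37 deg C. After lysis, Ser473-phosphorylated Akt read by HTRF (ex 330 nm, em 615/665 nm) as the 665/615 ratio.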
# DRD3 antagonist = blocks the human D3 dopamine receptor; P35462; D3R cells, DiscoveRx beta-arrestin luminescence, antagonist mode; hits give low values; max response, negative = inhibition, %; hit rate 2.5% among 360,000; AID 652054; in the data active means max response below about -50%; inconclusive means no clear call, values can overlap the other calls; further: on the % scale 0 is the no-effect control and ±100 the full control effect
#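 Cells expressing the human receptor were seeded at 1500 cells/well, incubated overnight at 37 degrees C in 5% CO2, then exposed to library compounds with dopamine controls for 90 minutes at 37 degrees C before luminescent detection.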
# D3 ag = agonists of human D3 dopamine receptor. hit rate 0.58% among 410,000. max activation, %. D3R DiscoveRx beta-arrestin cells, luminescence, 90 min. AID 652048. P35462; in the data active means max activation above about 30%; further: 0% is about no effect
#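 Agonist mode: compounds and dopamine controls were applied to plated cells for 90 min at 37 degrees C after an overnight attachment at 1500 cells/well. Luminescent read-out followed 30 - 60 minutes at room temperature with DiscoveRx detection reagent.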
# LDHA inh = LDHA (human) enzyme inhibition. P00338. purified LDHA, NADH/diaphorase-resazurin fluorescence; hits give low values. activity change, % (values are at about 110 or 230 µM). hit rate 0.15% among 480,000. AID 1347041; in the data active means activity change below about -30%; inconclusive means mostly about -25% to -30%;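 further: plate controls were DMSO wells for no effect and wells without enzyme for full effect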
#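 Resorufin fluorescence (ex540/em590), read at 0 and 20 min after diaphorase/resazurin addition, reports the NADH left after a 5 min room-temperature reaction of 2 nM human LDH5 with 0.06 mM NADH and 0.2 mM pyruvate.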
# RGS4 inh = inhibitors of human regulator of G protein signaling 4 | Transcreener GDP fluorescence polarization, RGS4-accelerated GTP hydrolysis | P49798 | hit rate 0.039% among 390,000 | Potency, µM (series often up to 114 µM), without a hit: at the top dose activity change, negative = inhibition, actives largely listed as inhibitors; active means well fitted inhibition curve with a large enough effect; inconclusive means small, poorly fitted or top-dose-only effect; inactive means no such curve, though single readings can be large or run the other way; further: potency means the concentration at half of the fitted maximal effect; on the % scale 0 is the no-effect control and ±100 the full control effect; nearly all actives have a fitted effect of over 75% in size
# Target sequence (P49798 whole entry, looked up): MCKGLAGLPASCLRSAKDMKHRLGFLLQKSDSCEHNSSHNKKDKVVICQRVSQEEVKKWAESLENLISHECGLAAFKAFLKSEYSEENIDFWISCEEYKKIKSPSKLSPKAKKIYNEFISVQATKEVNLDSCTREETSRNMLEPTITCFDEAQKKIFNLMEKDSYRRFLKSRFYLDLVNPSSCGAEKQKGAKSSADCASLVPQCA
#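 MLSMR compounds (23 nl, pin-transferred) preincubated 10 min at room temperature with a 500nM (2x) first reagent, then RGS4 at 900nM (2x) plus Transcreener GDP mix added; fluorescence polarization (620/688 nm) read before and after 90 min at 30 °C.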
# PI4K2A inh = PI4K2A (human) kinase inhibition; AID 1346378; activity change, negative = inhibition, % at 76.9 µM; purified PI4K2A, ADP-Glo luminescence, 1 h; hits give low values; hit rate 0.13% among 420,000; in the data active means activity change below about -50%; inconclusive means mostly about -30% to -49%;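 further: -100% = wells without enzyme as full effect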
# Target sequence (Q9BTU6 whole entry, looked up): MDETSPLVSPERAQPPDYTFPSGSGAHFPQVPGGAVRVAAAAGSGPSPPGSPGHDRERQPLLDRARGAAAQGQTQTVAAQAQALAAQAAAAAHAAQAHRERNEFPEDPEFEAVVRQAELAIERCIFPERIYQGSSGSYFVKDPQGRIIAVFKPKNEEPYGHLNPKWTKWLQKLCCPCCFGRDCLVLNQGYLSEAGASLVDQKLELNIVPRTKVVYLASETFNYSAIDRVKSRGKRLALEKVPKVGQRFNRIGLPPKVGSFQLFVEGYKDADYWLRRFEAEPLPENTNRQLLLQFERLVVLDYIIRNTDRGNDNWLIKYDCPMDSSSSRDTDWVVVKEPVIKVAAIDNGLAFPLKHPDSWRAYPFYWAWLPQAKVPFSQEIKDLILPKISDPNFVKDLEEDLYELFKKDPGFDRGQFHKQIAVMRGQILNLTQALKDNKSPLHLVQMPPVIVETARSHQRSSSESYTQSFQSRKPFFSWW
#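 Compounds are screened against recombinant PI4K2A using PI as substrate and ATP, the latter dispensed at 300 microM. Reactions run one hour at ambient temperature before ADP-Glo detection; full inhibition defined by wells lacking enzyme.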
# An asterisk follows results filed as active; i = inactive; ? = inconclusive; . = not tested or not shown; ! = not confirmed by another sample.
SMILES,pAkt inh,DRD3 antagonist,D3 ag,LDHA inh,RGS4 inh,PI4K2A inh
O=C(Nc1cccc(Cl)c1)NC1CC2CCC(C1)N2Cc1ccco1 (centres undefined),i,-67*,-2,-1,-4%,-3
COc1ccccc1N1CCN(C2CCCN(S(=O)(=O)c3cccc(Cl)c3)C2)CC1 (centres undefined),i,?,-44,-4,30%,4
CC1=C(C(=O)N(C(C)C)C(C)C)CC(CC(=O)NC2CCCCC2)C(=O)N1Cc1ccccc1 (centres undefined),i,-23,-16,-34*,.,8
Cc1c(CC(=O)NCC(=O)O)c(=O)oc2cc3occ(-c4ccccc4)c3cc12,i,0,-10,-85*,-2%,6
O=C(Nc1sc2c(c1C(=O)O)CCCCC2)c1cccs1,i,5,0,-42*,1%,-4
C[C@H]1O[C@@H](O[C@H]2[C@@H](O)C[C@H](O[C@H]3[C@@H](O)C[C@H](O[C@H]4CC[C@@]5(C)[C@H](CC[C@@H]6[C@@H]5C[C@@H](O)[C@]5(C)[C@@H](C7=CC(=O)OC7)CC[C@]65O)C4)O[C@@H]3C)O[C@@H]2C)C[C@H](O)[C@@H]1O,i,66,1,-2,1.7µM*!,-5
C=CCn1c(=O)c2c(nc(-n3nc(C)c(C)c3C)n2CC(=C)C)n(C)c1=O,.,.,.,-32*,.,.
COc1ccc(NC(=O)CSc2ncc(-c3ccc(F)cc3)n2Cc2ccco2)cc1,i,0,5,-3,-35%,1
O=C(COC(=O)c1cccc(S(=O)(=O)NCc2ccco2)c1)c1ccccc1,.,.,.,-24,.,.
O=C(Nc1sc2c(c1C(=O)O)CCCC2)c1cccs1,.,-5,-5,0,-12%,-7
N#Cc1ccc(NC(=O)C2CC(c3ccccc3)=NO2)cc1 (centres undefined),.,.,.,-6,.,.
COC(=O)c1oc2ccccc2c1NC(=O)CN1CCCC1,i,11,-2,-5,-4%,-5
Cc1cccc(/N=C/c2ccc([N+](=O)[O-])cc2)n1,.,.,.,14,.,.
Cc1cccc(OCc2nn[nH]n2)c1C,i,-12,68*,-5,33%,3
CCCCCCCCc1ccc(C(=O)CCN(C)C)cc1,.,.,.,5,.,.
Cc1cccc(CS(=O)(=O)c2ncc(Cl)c(C(=O)NCc3ccccc3)n2)c1,i,-82*,-3,-6,?,10
Cc1ccccc1OCCN1CCCC1,i,?,-13,-12,-12%,-2
COc1ccccc1N1CCN(C(C)C(=O)N2CC(C)OC(C)C2)CC1 (centres undefined),i,-13,-1,-39*,9%,-1
CCc1cc(=O)oc2cc(OC(C)C(=O)NCc3ccncc3)c(Cl)cc12 (centres undefined),.,.,.,2,.,.
O=S(=O)(c1ccccc1)N(Cc1nc(-c2ccccc2)no1)C1CCCCC1,i,-53*,-15,-3,-24%,-6
CCCCNc1c(-c2ccc(Sc3ccc(OC)cc3)cc2)nc2cc(C)ccn12,i,0,56*,-16,-12%,-3
COc1ccccc1N=Nc1ccc(O)c2ncccc12,i,-90*,-17,12,-31%,?
Cc1nn(-c2ccccc2)c(Cl)c1C(=O)N1CCN(c2ncnc3c2cnn3-c2ccccc2)CC1,i,-10,41*,-6,-12%,13
Cc1csc(NC(=O)CCc2ncc(-c3ccc(Cl)cc3)o2)n1,.,.,.,0,.,.
COc1ccc(-c2cc(C(F)(F)F)nc(S(=O)(=O)CCC(=O)Nc3ccc(Cl)cc3)n2)cc1,.,.,.,22,.,.
SMILES,pAkt inh,DRD3 antagonist,D3 ag,LDHA inh,RGS4 inh,PI4K2A inh
COc1ccccc1C1CCN(Cc2ccccc2)CC1,i,-116*,-24,-4,-13%,-3
CCCc1nc(SCC(=O)c2ccccc2)c2c(=O)n(C)c(=O)n(C)c2n1,i,37,31*,-2,9%,1
CCN(CC)CCCN(Cc1cc2ccc(C)c(C)c2[nH]c1=O)C(=O)NC1CCCCC1,i,-57*,-55,-1,8%,0
Cc1ccc(C(=O)Sc2cccccc2=O)cc1,i,-94*,-31,17,-98%,-12
Cc1cc(C(=O)Cn2c(Cl)nc3c2c(=O)n(C)c(=O)n3C)c(C)n1CCc1ccccc1,.,.,.,1,.,.
COc1cc([N+](=O)[O-])cc(/C=N/NC(=O)CSc2ccccn2)c1O,i,-52*,-16,11,-19%,-2
Cc1ccc(NC(=O)c2nc[nH]c2C(=O)N2CCN(C(=O)OC(C)(C)C)CC2)cc1,i,6,5,-6,13%,1
Nc1ncnc2c1ncn2[C@H]1CC[C@@H](CO)O1,i,27,3,-4,-13%,-17
COc1cc2cc(CCCOC(=O)c3ccc(C#N)cc3)oc(=O)c2cc1OC,i,6,6,0,7%,-1
CCOC(=O)CN(C(=O)CSc1nnc2c(n1)[nH]c1ccc(OC)cc12)c1ccc(F)cc1,i,-65*,-7,-1,-15%,2
OC(COCc1ccccc1)CN1CCN(Cc2ccc3c(c2)OCO3)CC1 (centres undefined),i,-20,-13,-10,22%,-4
FC(F)(F)c1ccc(SCc2nc3ccccc3s2)nc1,.,.,.,3,.,.
CN(C(=O)CSc1nnc(-c2ccccc2F)o1)C1(c2ccccc2Cl)CCCCC1=O (centres undefined),.,.,.,-10,.,.
CCCCc1cc(=O)oc2cc(OC(C)C(=O)NCC3CCC(C(=O)O)CC3)c(Cl)cc12 (centres undefined),i,-58*,-6,5,-15%,-4
Nc1ccc(C#Cc2ccc3oc4ccccc4c(=O)c3c2)cc1,i,169,59*,-2,12%,3
CCOC(=O)c1ccc(NC(=S)NNC(C)(C)C)cc1,i,-58*,-13,-1,-9%,-1
Cc1cccc(C)c1NC(=O)c1nc(S(=O)(=O)Cc2ccccc2)ncc1Cl,i,-64*,-23,-7,?,2
O=C(COc1coc(CN2CCCCC2)cc1=O)NCc1ccccc1F,.,.,.,-3,.,.
Cc1cccc(OCCC(=O)NCC(c2ccccc2)N(C)C)c1 (centres undefined),i,-60*,-5,-9,-7%,3
O=c1cc(CSc2ccccc2)[nH]c(=S)[nH]1,i,-95*,-9,-4,-3%,-2
CSCCc1nc(SCC(=O)Nc2ccc(C)cc2)[nH]c1C,.,.,.,-9,.,.
Cc1ccc(-n2ncc(Br)c(Br)c2=O)cc1,i,-76*,-25,-1,-8%,13
O=C(CSc1nc2ccccc2c(=O)[nH]1)N1CCN(S(=O)(=O)c2ccccc2)CC1,-84%*,15,-1,2,6%,1
CSCCCNC(=O)c1ccc(OC2CCN(CCc3ccccc3)CC2)cc1,i,-85*,-20,0,-3%,-3
Cc1ccc(NC(=O)[C@H](NC(=O)[C@@H]2Cc3ccccc3CN2)c2ccccc2)c(C)c1,i,-23,0,0,-2%,5

# High-throughput results (PubChem BioAssay)
